Screening results (PubChem BioAssay)
IMPase cell inh: qHTS Assay for Identifying the Cell-Membrane Permeable IMPase Inhibitors; CHO-M1 cells, IP1 accumulation, HTRF TR-FRET ratio; inhibition (IP1 accumulation), % at 46.1 µM; Inositol monophosphatase 1 (Rattus norvegicus), P97697; 120,000 tested, under 10 active; AID 901, 2007; active means well fitted curve in the direction sought with a large enough effect in the signal ratio, not every such curve was filed as active; inconclusive means small, poorly fitted or top-dose-only effect, or a change in a side signal; inactive means no such curve, though single readings can be large or run the other way; the % refers to the signal ratio;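 further: cells stimulated with carbachol in lithium chloride buffer; plate controls were DMSO basal wells for no effect and reference inhibitor wells for full effect; higher means more IMPase inhibition seen as more IP1 and lower FRET ratio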
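Elevated IP1 in lysates lowers TR-FRET signal (665/620 ratio and 620 channel reported). Cells were CHO-M1, given carbachol (50 uM as added) plus 50mM LiCl, pH 7.4, 30 min, 37C; compounds titrated up to 46 uM; AC50 by Hill equation.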
IMPase Li cell: qHTS Assay for Identifying the Cell-Membrane Permeable IMPase Inhibitors: Potentiation with Lithium; Potency, µM (highest dose often 59.4 µM), inactives show at the highest dose activity, negative = IMPase inhibition, hits mostly inhibitors; 0.35% of 210,000 active; AID 1457, 2008; CHO-M1 cells, IP1 TR-FRET (IP-One), carbachol + lithium;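 further: IP1 builds up when IMPase is blocked and the TR-FRET signal falls; potency means the concentration at half of the fitted maximal effect; plate controls were basal vehicle for no effect and high inhibitor control for full effect; nearly all actives have a fitted effect of over 50% in size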
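Lithium-sensitised IP1 accumulation assay; M1-expressing CHO cells treated 30 min at 37C with compound. Competitive antibody detection by time-resolved FRET followed a 10 min room-temperature lysis step.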
15-hLO-2 inh: qHTS Assay for Inhibitors of 15-hLO-2 (15-human lipoxygenase 2); Polyunsaturated fatty acid lipoxygenase ALOX15B (Homo sapiens), O15296; purified 15hLO-2, xylenol orange hydroperoxide absorbance; Potency, µM (top dose mostly 57.1 µM), without a hit: at the highest dose activity change, negative = inhibition, usual class: inhibitors; 0.56% of 110,000 active; AID 881, 2007; further: potency means the concentration at half of the fitted maximal effect; nearly all actives have a fitted effect of over 60% in size
Target sequence (O15296 whole entry, looked up): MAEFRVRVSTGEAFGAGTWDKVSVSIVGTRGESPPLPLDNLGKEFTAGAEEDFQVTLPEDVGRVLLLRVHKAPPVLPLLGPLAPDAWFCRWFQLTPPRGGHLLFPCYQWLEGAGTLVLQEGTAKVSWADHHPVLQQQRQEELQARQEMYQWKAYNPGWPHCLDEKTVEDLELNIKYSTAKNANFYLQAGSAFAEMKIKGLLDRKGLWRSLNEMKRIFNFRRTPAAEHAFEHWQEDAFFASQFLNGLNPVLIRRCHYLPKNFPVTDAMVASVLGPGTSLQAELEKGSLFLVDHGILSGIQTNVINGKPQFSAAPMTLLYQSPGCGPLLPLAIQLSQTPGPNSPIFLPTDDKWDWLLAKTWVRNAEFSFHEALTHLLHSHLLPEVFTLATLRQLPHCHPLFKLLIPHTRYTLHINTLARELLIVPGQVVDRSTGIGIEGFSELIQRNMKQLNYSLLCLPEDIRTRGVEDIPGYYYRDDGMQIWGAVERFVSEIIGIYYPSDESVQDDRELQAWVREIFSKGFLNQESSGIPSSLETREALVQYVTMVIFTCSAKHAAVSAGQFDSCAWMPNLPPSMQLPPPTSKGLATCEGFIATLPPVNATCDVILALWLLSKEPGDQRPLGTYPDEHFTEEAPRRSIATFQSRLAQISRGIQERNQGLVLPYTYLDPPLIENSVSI
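Purified human 15hLO-2 (50 nM) preincubated 15 min with compound, then 45 uM arachidonic acid for 90 min at RT in 25 mM Hepes pH 7.5, 0.01% Triton X-100. Hydroperoxide detected by Fe-xylenol orange; 573/405 nm absorbance ratio.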
12-hLO inh: qHTS Assay for Inhibitors of 12-hLO (12-human lipoxygenase); Polyunsaturated fatty acid lipoxygenase ALOX12 (Homo sapiens), P18054; purified 12-hLO, xylenol orange hydroperoxide absorbance; Potency, µM (series often up to 57.1 µM), without a hit: top-dose activity change, negative = inhibition, hits mostly inhibitors; 0.12% of 150,000 active; further: potency means the concentration at half of the fitted maximal effect; nearly all actives have a fitted effect of over 55% in size
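Purified human 12hLO (150 nM), preincubated 15 min with compound, then 40 uM arachidonic acid for 30 min, room temperature, Hepes pH 7.0 with 0.01% Triton X-100. Hydroperoxide detected by ferrous iron/xylenol orange; 573/405 nm absorbance ratio gives reaction progress.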
The depositor's hits bear a star; [ ] = remark or other dose. Only some compounds are listed: those with a hit (about 0.57% of all), similar ones and a draw of the others. Unless noted, the call rests on the fitted dose curve; in most records, active means well fitted curve in the direction sought with a large enough effect; inconclusive means small, poorly fitted or top-dose-only effect, or another doubt; inactive means no such curve, though single readings can be large; an effect the other way counts as inactive or inconclusive. Unless noted, on the % scale 0 is the no-effect control and ±100 the full control effect.

Results for CCNc1ncc2nc(-c3ccc(OC)cc3)c(=O)n(CCc3ccccc3)c2n1 ?
IMPase Li cell: 11µM*; 15-hLO-2 inh: -7%

How did Cc1cccc(N2CCN(C(=O)Cn3sc4nc(C)cc(C)c4c3=O)CC2C)c1 (configuration not stated) do in these assays?
IMPase cell inh: 2; IMPase Li cell: 20%[38.3 µM]; 15-hLO-2 inh: 1µM*; 12-hLO inh: inconclusive

Results for S=C(Nc1ccc(Oc2ccc(NC(=S)NC3CCCCC3)cc2)cc1)NC1CCCCC1 ?
IMPase Li cell: -8%; 12-hLO inh: 1.3µM*

What do the screens show for `O=C(O)[C@H]1C[C@H](C(=O)O)N1`?
IMPase cell inh: -5; 15-hLO-2 inh: 13%; 12-hLO inh: 4%

How did CCCN1C(=O)C2(C(C(=O)c3ccc(C)o3)=C(O)C(=O)N2CCCN2CCOCC2)c2ccccc21 (configuration not stated) do in these assays?
IMPase cell inh: -27; IMPase Li cell: 10µM*; 15-hLO-2 inh: 2%; 12-hLO inh: -3%

Results for N#CCCn1c(=O)c(-c2cccc(C#N)c2)nc2cnc(Oc3cccc(Cl)c3)nc21 ?
IMPase Li cell: 11%; 15-hLO-2 inh: -7%

What do the screens show for `C[N+]1=C(/C=C/Nc2ccccc2Cl)C(C)(C)c2ccccc21`?
IMPase Li cell: 12%; 12-hLO inh: 0%

What do the screens show for `O=C1S/C(=C\c2ccc(N3CCOCC3)o2)C(=O)N1Cc1c(F)cccc1Cl`?
IMPase cell inh: 9; IMPase Li cell: 3%[38.3 µM]; 15-hLO-2 inh: 6.3µM*; 12-hLO inh: -20%

What do the screens show for `COc1ccc(OCC(=O)Nc2cc(-c3nn(C)c(=O)c4ccccc34)ccc2OC)cc1`?
IMPase cell inh: 8; IMPase Li cell: 7.9µM*; 15-hLO-2 inh: -13%; 12-hLO inh: -9%

How did N#Cc1cccc(NC(=O)N2CCC3(CC2)CCN(C(=O)c2csnn2)CC3)c1 do in these assays?
IMPase Li cell: 11µM*; 15-hLO-2 inh: -4%; 12-hLO inh: 0%

What do the screens show for `CCC(C)c1ccc(O)c(NC(=O)c2cccnc2)c1` (configuration not stated)?
IMPase cell inh: 0; IMPase Li cell: 10µM*; 15-hLO-2 inh: 3%; 12-hLO inh: 3%

Results for c1ccc(-c2nc3ccccc3s2)nc1 ?
IMPase cell inh: -5; IMPase Li cell: -20%[38.3 µM]; 15-hLO-2 inh: 1%; 12-hLO inh: -1%

What do the screens show for `CCCCCCCCCCCCCCCC(=O)OC(CO)CO`?
IMPase Li cell: -3%; 15-hLO-2 inh: 33%; 12-hLO inh: -4%

How did O=c1c(-c2cccs2)nc2cnc(N3CCOCC3)nc2n1CCc1ccccc1 do in these assays?
IMPase Li cell: -13%; 15-hLO-2 inh: -5%

What do the screens show for `Cc1cc(SCCC(=O)O)nc2c(C)cccc12`?
IMPase cell inh: inconclusive; IMPase Li cell: 10µM*; 15-hLO-2 inh: 7%; 12-hLO inh: 9%

How did C1CCC[C@H]2CCCN3CC[C@H](CCCCCC[C@@H]4CCCN5CC[C@H](CC1)OC45)OC23 do in these assays?
IMPase Li cell: -8%

Results for CC1=C(CCC(=O)O)c2cc3nc(cc4[nH]c(cc5[nH]c(cc1n2)c(C)c5C(C)O)c(C)c4C(C)O)C(C)=C3CCC(=O)O (configuration not stated) ?
IMPase Li cell: -15%; 15-hLO-2 inh: -20%; 12-hLO inh: -6%

What do the screens show for `C=Cc1c(C)c2cc3[nH]c(cc4nc(cc5nc(cc1[nH]2)C(C)=C5CCC(=O)O)C(CCC(=O)O)=C4C)c(C)c3C=C`?
IMPase cell inh: -2; IMPase Li cell: 2%; 15-hLO-2 inh: 20µM*; 12-hLO inh: -27%

How did COC(=O)c1c(Cl)c2n3ccccc3c(C)c(-c3ccccc3)c-2c1C(=O)OC do in these assays?
IMPase Li cell: 10µM*; 12-hLO inh: -9%

Results for CCCOc1ccc(/C(O)=C2/C(=O)C(=O)N(CCCOC)C2c2cccnc2)cc1 (configuration not stated) ?
IMPase cell inh: -12; IMPase Li cell: 10µM*; 15-hLO-2 inh: -1%; 12-hLO inh: -2%

How did C[C@@]1(C(=O)O)NCCc2cc(O)c(O)cc21 do in these assays?
IMPase cell inh: 4; IMPase Li cell: 20%; 15-hLO-2 inh: -2%; 12-hLO inh: 93%

What do the screens show for `Clc1ccc(Cl)c(Cl)c1Cl`?
IMPase Li cell: -29%; 15-hLO-2 inh: 14%; 12-hLO inh: -4%

What do the screens show for `O=c1[nH]c2cc3c(cc2cc1CN(CC1CCCO1)S(=O)(=O)c1ccc(Cl)cc1)OCCO3` (configuration not stated)?
IMPase cell inh: -10; IMPase Li cell: 5%[38.3 µM]; 15-hLO-2 inh: 3%; 12-hLO inh: 5%

What do the screens show for `Cc1ccc(-c2cc(-c3ccccc3)[nH]c(=S)c2C#N)cc1`?
IMPase cell inh: -9[1.84 µM]; IMPase Li cell: inconclusive; 15-hLO-2 inh: 6%[11.4 µM]; 12-hLO inh: 2%

Results for COc1ncc2nc(-c3ccc(Cl)cc3)c(=O)n(C[C@H]3CCCO3)c2n1 ?
IMPase Li cell: -1%; 15-hLO-2 inh: -2%; 12-hLO inh: 1%

Results for COC(=O)CCC(=O)NC(=S)Nc1sc(C)c(C)c1C(N)=O ?
IMPase Li cell: inconclusive; 12-hLO inh: 1%

How did COc1cccc(C2CC(=O)N3CN(c4ccccc4F)CSC3=C2C#N)c1 (configuration not stated) do in these assays?
IMPase cell inh: -4; IMPase Li cell: -7%[38.3 µM]; 15-hLO-2 inh: inconclusive; 12-hLO inh: -18%

Results for CC1CCN(C(=O)CSc2nc3ccccc3s2)CC1 ?
IMPase cell inh: 12; IMPase Li cell: -6%[38.3 µM]; 15-hLO-2 inh: -17%; 12-hLO inh: -12%

How did O=C(COc1ncnc2c(Cl)cc(Cl)cc12)N1CCCCC1 do in these assays?
IMPase cell inh: -5; IMPase Li cell: -7%[38.3 µM]; 15-hLO-2 inh: -10%; 12-hLO inh: -7%

How did O=c1c(-c2ccc(Cl)cc2)nc2cnc(N3CCOCC3)nc2n1Cc1ccc(F)cc1 do in these assays?
IMPase Li cell: -26%; 15-hLO-2 inh: -6%

What do the screens show for `C[N+](C)(C)[C@@H](C1=CCCC1=O)c1ccccc1`?
15-hLO-2 inh: -12%[11.4 µM]; 12-hLO inh: 2%[11.4 µM]

What do the screens show for `O=C(CSc1ccc(-c2nc3ccccc3[nH]2)cn1)Nc1ccc2c(c1)OCCO2`?
IMPase cell inh: 0[1.84 µM]; IMPase Li cell: 8.9µM*; 15-hLO-2 inh: 6%[11.4 µM]; 12-hLO inh: -4%

How did OC1(c2cccc(C(F)(F)F)c2)CCN(c2ncnc3c2[nH]c2ccc(F)cc23)CC1 do in these assays?
IMPase cell inh: 3; IMPase Li cell: -17%[38.3 µM]; 15-hLO-2 inh: 2%; 12-hLO inh: 18µM*

Results for CN(C)CCNC(=O)c1cc2c(s1)-c1ccccc1OC2 ?
IMPase cell inh: -19; IMPase Li cell: 8.9µM*; 15-hLO-2 inh: 39%; 12-hLO inh: 3%

Results for Cc1cc(/C=N/NC(=O)Cn2c3ccccc3c(=O)c3ccccc32)c(C)n1-c1ccccc1 ?
IMPase cell inh: 1; IMPase Li cell: -5%[38.3 µM]; 15-hLO-2 inh: 4µM*; 12-hLO inh: 2%

What do the screens show for `COc1ccc(Br)cc1C(=O)Nc1ccc(C(=O)NCC(C)C)cc1`?
IMPase Li cell: 8%

How did O=C(CNC(=S)NC(=O)c1ccc(Br)o1)c1ccccc1 do in these assays?
IMPase Li cell: 4%; 12-hLO inh: 4%

What do the screens show for `Cn1c(O)c(N=N/C(=N/c2ccccn2)c2ccccn2)c2cc(Br)ccc21`?
12-hLO inh: -11%
